Results filed as inconclusive are left out. Calls of active or inactive are those of the source. Unless noted, the call rests on the fitted dose curve; in most records, active means well fitted curve in the direction sought with a large enough effect in the repeat runs; inconclusive means weak or mixed curves; inactive means no such curve, though single readings can be large; an effect the other way counts as inactive or inconclusive.
Columns and labels:
[1] = biological target: Retinoic acid receptor RXR-alpha (Homo sapiens) (UniProt P19793); experiment: qHTS assay to identify small molecule agonists of the RXR signaling pathway (AID 1159527; calls by dose curve; further: nearly all actives have a fitted effect of over 35% in size)
Outline: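 Reporter activation is measured as beta-lactamase activity via FRET substrate cleavage (emission 460/530 nm) in HEK 293T cells expressing an RXR-alpha-driven bla construct, following 16 hr compound exposure at 37 C.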

[2] = qHTS assay to identify small molecule agonists of the RXR signaling pathway - cell viability counter screen (AID 1159529); further: series mostly up to about 77 µM; nearly all actives have a fitted effect of over 50% in size
Outline: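 Tox21 10K compounds were tested for cytotoxicity against GeneBLAzer RXR-alpha HEK 293T cells grown in 2% charcoal-stripped FBS. Exposure lasted 16 hr at 37 C, 5% CO2; viability read by CellTiter-Glo luminescence.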

[3] = qHTS assay to identify small molecule antagonists of the retinoid acid receptor (RAR) signaling pathway - cell viability counter screen (AID 1159551); further: nearly all actives have a fitted effect of over 35% in size
Outline: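 Viability of C3RL4 cells is quantified from ATP by luminescence after 6 h treatment at 37 C with compounds and 1 uM retinol.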

[4] = qHTS assay to identify small molecule antagonists of the retinoic acid receptor (RAR) signaling pathway (AID 1159552; further: nearly all actives have a fitted effect of over 50% in size; further: potency means the concentration at half of the fitted maximal effect)
Outline: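 Overnight-plated C3RL4 reporter cells get compound, then retinol to 1 uM final; plates sit 6 hr at 37 C, 5% CO2. A luciferase reagent is added and light output recorded after 30 min at room temperature.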

[5] = qHTS assay to identify small molecule agonists of the retinoic acid receptor (RAR) signaling pathway (AID 1159553)
Outline: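 Compounds dissolved in DMSO were pinned onto C3RL4 cells seeded the previous day, and plates were held 6 hr at 37 C. RARE-driven luciferase output was then read by luminescence.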

[6] = qHTS assay to identify small molecule antagonists of the estrogen related receptor (ERR) signaling pathway from Tox21 library - cell viability counter screen (AID 1224834); further: nearly all actives have a fitted effect of over 30% in size
Outline: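 In this quantitative HTS format, ERR cells receive compounds in DMSO and are incubated for 17.5 h at 37 C. Live-cell protease activity is then detected with CellTiter-Fluor.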

[7] = biological target: Luciferin 4-monooxygenase (Photinus pyralis) (UniProt P08659); experiment: qHTS assay to identify small molecule inhibitors of firefly luciferase (AID 1224835); further: series mostly up to about 120 µM; nearly all actives have a fitted effect of over 25% in size
Outline: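 Biochemical qHTS: compounds run as interplate titrations against purified firefly enzyme, with D-luciferin and ATP each at its KM concentration. Light output recorded by CCD imaging.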

[8] = qHTS assay to identify small molecule agonists of the constitutive androstane receptor (CAR) signaling pathway - cell viability counter screen (AID 1224836); further: series mostly up to about 92 µM; nearly all actives have a fitted effect of over 45% in size
Outline: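 Fluorescence from CellTiter-Fluor indicates live cells after 23 h exposure. The human hepatoma line expresses hCAR and a CYP2B6-2.2kb reporter. Incubation medium contains 0.75 uM PK11195 (final).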

[9] = qHTS assay to identify small molecule antagonists of the constitutive androstane receptor (CAR) signaling pathway - cell viability counter screen (AID 1224837); further: series mostly up to about 92 µM; nearly all actives have a fitted effect of over 45% in size
Outline: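 In quantitative HTS format, compounds at 15 concentrations were applied to HepG2 cells double-transfected with hCAR and CYP2B6-2.2kb under 50 nM CITCO stimulation; live-cell protease activity was read after 23 hr via CellTiter-Fluor.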

[10] = biological target: Nuclear receptor subfamily 1 group I member 3 (Homo sapiens) (UniProt Q14994); experiment: qHTS assay to identify small molecule antagonists of the constitutive androstane receptor (CAR) signaling pathway (AID 1224838); further: nearly all actives have a fitted effect of over 40% in size
Outline: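 CITCO-stimulated (50 nM final) HepG2 cells stably transfected with hCAR and CYP2B6-2.2kb luciferase were exposed to compounds at 15 concentrations for 24 h at 37 C/5% CO2. A luciferase reagent was added and luminescence recorded after 30 min.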

[11] = qHTS assay to identify small molecule agonists of the estrogen related receptor signaling pathway with the pleiotropic PPARgamma coactivator (PGC) from Tox21 10K library (AID 1224842); further: nearly all actives have a fitted effect of over 15% in size
Outline: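 PGC/ERR reporter cell line, 2,000 cells per well, incubated 6 h at 37 C before 23 nL compound in DMSO was added. After 18 h at 37 C, One-Glo luminescence read following 30 min at room temperature.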

[12] = biological target: Thyrotropin receptor (Homo sapiens) (UniProt P16473); experiment: qHTS assay to identify small molecule agonists of the thyroid stimulating hormone receptor (TSHR) signaling pathway (AID 1224843; calls by dose curve; further: nearly all actives have a fitted effect of over 45% in size; further: potency means the concentration at half of the fitted maximal effect)
Outline: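 Agonist-mode screen: TSHR HEK293 cells received test chemicals for half an hour at room temperature, then HTRF cAMP detection reagents for one hour prior to fluorescence measurement. Each chemical ran as a 15-concentration series, triplicated.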

[13] = qHTS assay to identify small molecule antagonists of the estrogen related receptor signaling pathway with the pleiotropic PPARgamma coactivator (PGC) from Tox21 10K library - cell viability counter screen (AID 1224840; active means well fitted cell-killing curve with a large enough effect in the repeat runs, not every such curve was filed as active; further: nearly all actives have a fitted effect of over 40% in size)
Outline: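 Viability counter screen, PGC/ERR cells: 17.5 h compound exposure at 37 C, CellTiter-Fluor fluorescence endpoint.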

[14] = biological target: Nuclear receptor subfamily 1 group I member 3 (Homo sapiens) (UniProt Q14994); experiment: qHTS assay to identify small molecule agonists of the constitutive androstane receptor (CAR) signaling pathway (AID 1224839); further: nearly all actives have a fitted effect of over 15% in size; further: potency means the concentration at half of the fitted maximal effect
Outline: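 Stable hCAR/CYP2B6-2.2kb HepG2 line in DMEM with 10% FBS; compounds (15 concentrations) and 0.75 uM PK11195 final, 24 h at 37 C/5% CO2, then ONE-Glo luminescence after 30 min.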

[15] = qHTS assay to identify small molecule antagonists of the estrogen related receptor signaling pathway with the pleiotropic PPARgamma coactivator (PGC) from Tox21 10K library (AID 1224841; call rule not given here; further: actives are mostly falling curves and most rising ones were filed inactive; nearly all actives have a fitted effect of over 50% in size; further: potency means the concentration at half of the fitted maximal effect)
Outline: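 In the PGC/ERR line, DMSO solutions of test chemicals are pin-delivered to 2,000 cells/well six hours after dispensing. Following eighteen hours' incubation, One-Glo reagent is added and luminescence recorded.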

[16] = qHTS assay to identify small molecule antagonists of the estrogen related receptor (ERR) signaling pathway - cell viability counter screen (AID 1224818); further: series mostly up to about 46 µM
Outline: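 Cytotoxicity check run alongside the ERR antagonist screen: cells exposed to test compounds 17.5 h at 37 C, viability taken as CellTiter-Fluor fluorescence intensity.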

[17] = qHTS assay to identify small molecule antagonists of the estrogen related receptor signaling pathway with the pleiotropic PPARgamma coactivator (PGC) cell viability counter screen (AID 1224822; further: series mostly up to about 46 µM)
Outline: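 Viable cell signal (CellTiter-Fluor, 30 min, 37 C/5% CO2) was measured in PGC/ERR cells after a 17.5 h compound incubation.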

Measured: Potency

Sequence of Nuclear receptor subfamily 1 group I member 3 (Homo sapiens) (Q14994 whole entry, looked up): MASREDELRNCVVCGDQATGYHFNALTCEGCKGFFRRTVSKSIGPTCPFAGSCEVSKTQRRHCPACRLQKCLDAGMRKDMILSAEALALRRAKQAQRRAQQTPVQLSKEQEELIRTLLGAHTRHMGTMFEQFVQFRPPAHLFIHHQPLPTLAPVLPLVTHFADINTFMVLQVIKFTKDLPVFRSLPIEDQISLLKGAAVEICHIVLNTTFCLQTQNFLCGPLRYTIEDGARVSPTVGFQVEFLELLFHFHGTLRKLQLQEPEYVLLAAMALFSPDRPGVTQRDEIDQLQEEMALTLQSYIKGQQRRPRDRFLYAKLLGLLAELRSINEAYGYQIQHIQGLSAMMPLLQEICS
Sequence of Luciferin 4-monooxygenase (Photinus pyralis) (P08659 whole entry, looked up): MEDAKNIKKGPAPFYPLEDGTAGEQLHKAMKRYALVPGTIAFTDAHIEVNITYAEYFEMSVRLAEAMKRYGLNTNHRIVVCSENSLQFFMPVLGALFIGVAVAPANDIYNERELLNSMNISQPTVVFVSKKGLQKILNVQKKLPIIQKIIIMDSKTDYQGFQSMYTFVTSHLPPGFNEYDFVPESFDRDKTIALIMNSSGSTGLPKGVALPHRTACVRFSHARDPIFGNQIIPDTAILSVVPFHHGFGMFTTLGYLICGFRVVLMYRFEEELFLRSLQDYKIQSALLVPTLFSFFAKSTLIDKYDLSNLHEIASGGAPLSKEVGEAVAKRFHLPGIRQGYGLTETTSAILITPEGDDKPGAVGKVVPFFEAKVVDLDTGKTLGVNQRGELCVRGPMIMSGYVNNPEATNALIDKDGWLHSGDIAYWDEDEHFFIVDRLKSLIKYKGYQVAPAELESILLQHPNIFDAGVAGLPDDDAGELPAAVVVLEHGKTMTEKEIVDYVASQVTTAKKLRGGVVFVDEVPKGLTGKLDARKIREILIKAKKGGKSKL
Sequence of Retinoic acid receptor RXR-alpha (Homo sapiens) (P19793 whole entry, looked up): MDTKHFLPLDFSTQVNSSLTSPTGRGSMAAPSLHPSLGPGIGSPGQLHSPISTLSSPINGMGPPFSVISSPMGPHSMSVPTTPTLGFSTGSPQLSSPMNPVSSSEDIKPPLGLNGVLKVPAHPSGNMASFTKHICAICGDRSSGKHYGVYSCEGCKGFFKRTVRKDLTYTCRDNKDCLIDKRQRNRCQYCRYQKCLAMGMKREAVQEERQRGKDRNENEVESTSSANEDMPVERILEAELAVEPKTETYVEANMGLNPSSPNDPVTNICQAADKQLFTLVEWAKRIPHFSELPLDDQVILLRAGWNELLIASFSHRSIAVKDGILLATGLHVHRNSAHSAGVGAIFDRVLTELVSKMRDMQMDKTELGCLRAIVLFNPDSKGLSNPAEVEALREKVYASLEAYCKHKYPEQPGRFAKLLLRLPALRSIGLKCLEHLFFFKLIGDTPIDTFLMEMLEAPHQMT
Sequence of Thyrotropin receptor (Homo sapiens) (P16473 whole entry, looked up): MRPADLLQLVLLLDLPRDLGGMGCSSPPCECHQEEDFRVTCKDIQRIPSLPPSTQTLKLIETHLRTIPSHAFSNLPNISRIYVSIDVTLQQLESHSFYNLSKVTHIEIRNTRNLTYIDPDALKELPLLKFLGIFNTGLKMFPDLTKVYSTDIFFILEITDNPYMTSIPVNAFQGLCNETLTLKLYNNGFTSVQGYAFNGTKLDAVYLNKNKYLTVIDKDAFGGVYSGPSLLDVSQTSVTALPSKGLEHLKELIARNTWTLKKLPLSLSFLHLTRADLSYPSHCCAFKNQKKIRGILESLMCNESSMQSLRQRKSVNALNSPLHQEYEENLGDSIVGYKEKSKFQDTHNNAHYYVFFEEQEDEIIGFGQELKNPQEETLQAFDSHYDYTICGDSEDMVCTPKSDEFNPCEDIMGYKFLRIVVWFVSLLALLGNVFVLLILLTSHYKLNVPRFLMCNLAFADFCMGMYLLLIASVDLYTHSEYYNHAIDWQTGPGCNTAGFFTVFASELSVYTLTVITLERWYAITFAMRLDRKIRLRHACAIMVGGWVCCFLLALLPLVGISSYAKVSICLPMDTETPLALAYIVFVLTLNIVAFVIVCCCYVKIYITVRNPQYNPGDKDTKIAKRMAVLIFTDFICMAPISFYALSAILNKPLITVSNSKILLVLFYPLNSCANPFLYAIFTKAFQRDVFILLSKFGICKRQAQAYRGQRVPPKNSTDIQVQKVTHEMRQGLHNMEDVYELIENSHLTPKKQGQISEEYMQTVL

CSc1ccc(C(=O)C(C)(C)N2CCOCC2)cc1
active: [12] 2.73 µM
not listed: [13] | [14] | [15] | [16] | [17]
inactive: all other assays above

C#C[C@]1(O)C=C[C@H]2[C@@H]3CCC4=CC(=O)CC[C@@H]4[C@H]3CC[C@@]21CC
active: [4] 11.9 µM
inactive: [1] | [2] | [3] | [5] | [7] | [8] | [9] | [13]

CNNC
not listed: [6] | [9] | [12] | [16] | [17]
inactive: all other assays above

C#CCN1C(=O)COc2cc(F)c(N3C(=O)C4=C(CCCC4)C3=O)cc21
inactive: [1] | [2] | [3] | [4] | [5] | [7] | [8] | [9] | [12]
active: [14] 48.6 µM

COC(C)(C)C
not listed: [10] | [11] | [14] | [15] | [16] | [17]
inactive: all other assays above

C[N+](C)=CCl
not listed: [10] | [11] | [14] | [15] | [16] | [17]
inactive: all other assays above

Clc1ccccc1N1CCNCC1
not listed: [10] | [11] | [14] | [15] | [16] | [17]
inactive: all other assays above

O=C(O)c1cccc(Cl)c1
not listed: [11] | [15] | [16] | [17]
inactive: all other assays above

c1cc2c(c(N3CCNCC3)c1)OCCO2
not listed: [10] | [11] | [12] | [14] | [15] | [16] | [17]
inactive: all other assays above

COC(=O)c1c(C(F)F)nc(C(F)(F)F)c(C2=NCCS2)c1CC(C)C
not listed: [10] | [14] | [16] | [17]
inactive: all other assays above

CCCCc1ccc(O)cc1
not listed: [11] | [12] | [15] | [16] | [17]
inactive: all other assays above

Cc1nc(N)nc(N)n1
not listed: [11] | [15] | [16] | [17]
inactive: all other assays above

O=C(Oc1ccc(Br)cc1)N1CCN2CCC1CC2
not listed: [10] | [11] | [14] | [15] | [16] | [17]
inactive: all other assays above

O=C1OC(c2ccc(O)c(S(=O)(=O)O)c2)(c2ccc(O)c(S(=O)(=O)O)c2)c2c(Br)c(Br)c(Br)c(Br)c21
not listed: [10] | [11] | [12] | [14] | [15] | [16] | [17]
inactive: all other assays above

Cc1ncc(CNC(=O)N(CCCl)N=O)c(N)n1
not listed: [6] | [9] | [10] | [11] | [14] | [15]
inactive: all other assays above

CCC(C)(C)c1cc(-n2nc3ccccc3n2)c(O)c(C(C)(C)CC)c1
inactive: [1] | [2] | [3] | [5] | [7] | [10] | [14] | [12]
active: [15] 49.3 µM

O=C(NCO)NCO
not listed: [4] | [5] | [11] | [15] | [16] | [17]
inactive: all other assays above

ClC(Cl)(Cl)C(Cl)(Cl)Cl
inactive: [1] | [2] | [3] | [6] | [7] | [8] | [9] | [13]

CC1CCC(=O)O1 (stereo unspecified)
not listed: [4] | [5] | [10] | [14] | [16] | [17]
inactive: all other assays above

Cc1cccc(C#N)c1
not listed: [4] | [5] | [11] | [12] | [15] | [16] | [17]
inactive: all other assays above

CCC(C)n1c(=O)[nH]c(C)c(Br)c1=O (stereo unspecified)
not listed: [4] | [5] | [16] | [17]
inactive: all other assays above

Cc1ncsc1CCCl
not listed: [4] | [5] | [6] | [10] | [11] | [14] | [15]
inactive: all other assays above

Oc1c(Cl)cccc1Cl
not listed: [5] | [9] | [10] | [11] | [15] | [16] | [17]
inactive: all other assays above
